# Test results taken from PubChem BioAssay (NCATS).
# Results filed as inconclusive are left out. Entries that show only a call come without a potency. Active and inactive are the calls of the source. Unless noted, calls follow the shape of the dose curve; as a rule, active = well fitted curve in the direction sought with a large enough effect; inconclusive = small, poorly fitted or top-dose-only effect, or another doubt; inactive = no such curve, though single readings can be large; an effect the other way counts as inactive or inconclusive.
# Experiments:
# [1] = Dual reporter qHTS for antagonist of Pregnane X Receptor (hPXR) against the NCATS DSHEA and TCM libraries: Fluorescence Readout (AID 1920061)
# Method in brief: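 HepG2 hPXR-Luc, 2000 cells/well, charcoal-stripped FBS medium; 5 h attach; RIF 2 uM final; 24 h 37C/5% CO2; CellTiter-Fluor 1 h, fluor 405/540; ONE-Glo 30 min RT, lum.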
# [2] = biological target: Rap guanine nucleotide exchange factor 3 (Homo sapiens) (UniProt O95398); assay: Confirmatory qHTS for agonist of cAMP-regulated guanine nucleotide exchange factor 3 (EPAC1) (AID 1645881);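 also: EPAC1 catalysed release of BODIPY-GDP from Rap1B seen as fluorescence loss; nearly all actives have a fitted effect of over 75% in size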
# Sequence of Rap guanine nucleotide exchange factor 3 (Homo sapiens) (O95398 whole entry, looked up): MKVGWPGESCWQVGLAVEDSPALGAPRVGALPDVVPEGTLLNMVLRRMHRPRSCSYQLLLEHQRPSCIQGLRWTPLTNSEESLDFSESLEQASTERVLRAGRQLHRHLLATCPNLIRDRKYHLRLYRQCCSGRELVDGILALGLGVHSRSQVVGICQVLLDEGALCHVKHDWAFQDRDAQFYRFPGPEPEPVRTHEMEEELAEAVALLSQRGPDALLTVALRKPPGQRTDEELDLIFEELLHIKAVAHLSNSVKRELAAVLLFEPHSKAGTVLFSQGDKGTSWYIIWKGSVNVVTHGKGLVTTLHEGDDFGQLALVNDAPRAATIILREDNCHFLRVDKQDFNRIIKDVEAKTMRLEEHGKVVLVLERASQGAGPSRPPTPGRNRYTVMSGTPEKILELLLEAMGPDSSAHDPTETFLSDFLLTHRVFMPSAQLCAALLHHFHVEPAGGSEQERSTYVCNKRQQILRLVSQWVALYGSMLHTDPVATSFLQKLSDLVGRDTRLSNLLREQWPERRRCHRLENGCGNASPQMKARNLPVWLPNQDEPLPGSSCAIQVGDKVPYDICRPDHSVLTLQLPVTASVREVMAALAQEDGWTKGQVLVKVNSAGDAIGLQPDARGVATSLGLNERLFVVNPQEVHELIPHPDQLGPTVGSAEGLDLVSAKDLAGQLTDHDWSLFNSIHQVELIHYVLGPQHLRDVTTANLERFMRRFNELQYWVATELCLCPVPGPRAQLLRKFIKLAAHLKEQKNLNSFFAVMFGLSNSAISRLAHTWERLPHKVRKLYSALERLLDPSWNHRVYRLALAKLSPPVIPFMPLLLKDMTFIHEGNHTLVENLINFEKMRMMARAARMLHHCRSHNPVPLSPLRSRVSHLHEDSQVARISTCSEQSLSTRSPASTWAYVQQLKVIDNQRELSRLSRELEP
# [3] = biological target: Rap guanine nucleotide exchange factor 4 (Homo sapiens) (UniProt Q8WZA2); assay: Confirmatory qHTS for agonist of cAMP-regulated guanine nucleotide exchange factor 4 (EPAC2) (AID 1645884);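 also: nucleotide exchange releases bodipy-GDP from Rap1 and this lowers its fluorescence; nearly all actives have a fitted effect of over 65% in size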
# Sequence of Rap guanine nucleotide exchange factor 4 (Homo sapiens) (Q8WZA2 whole entry, looked up): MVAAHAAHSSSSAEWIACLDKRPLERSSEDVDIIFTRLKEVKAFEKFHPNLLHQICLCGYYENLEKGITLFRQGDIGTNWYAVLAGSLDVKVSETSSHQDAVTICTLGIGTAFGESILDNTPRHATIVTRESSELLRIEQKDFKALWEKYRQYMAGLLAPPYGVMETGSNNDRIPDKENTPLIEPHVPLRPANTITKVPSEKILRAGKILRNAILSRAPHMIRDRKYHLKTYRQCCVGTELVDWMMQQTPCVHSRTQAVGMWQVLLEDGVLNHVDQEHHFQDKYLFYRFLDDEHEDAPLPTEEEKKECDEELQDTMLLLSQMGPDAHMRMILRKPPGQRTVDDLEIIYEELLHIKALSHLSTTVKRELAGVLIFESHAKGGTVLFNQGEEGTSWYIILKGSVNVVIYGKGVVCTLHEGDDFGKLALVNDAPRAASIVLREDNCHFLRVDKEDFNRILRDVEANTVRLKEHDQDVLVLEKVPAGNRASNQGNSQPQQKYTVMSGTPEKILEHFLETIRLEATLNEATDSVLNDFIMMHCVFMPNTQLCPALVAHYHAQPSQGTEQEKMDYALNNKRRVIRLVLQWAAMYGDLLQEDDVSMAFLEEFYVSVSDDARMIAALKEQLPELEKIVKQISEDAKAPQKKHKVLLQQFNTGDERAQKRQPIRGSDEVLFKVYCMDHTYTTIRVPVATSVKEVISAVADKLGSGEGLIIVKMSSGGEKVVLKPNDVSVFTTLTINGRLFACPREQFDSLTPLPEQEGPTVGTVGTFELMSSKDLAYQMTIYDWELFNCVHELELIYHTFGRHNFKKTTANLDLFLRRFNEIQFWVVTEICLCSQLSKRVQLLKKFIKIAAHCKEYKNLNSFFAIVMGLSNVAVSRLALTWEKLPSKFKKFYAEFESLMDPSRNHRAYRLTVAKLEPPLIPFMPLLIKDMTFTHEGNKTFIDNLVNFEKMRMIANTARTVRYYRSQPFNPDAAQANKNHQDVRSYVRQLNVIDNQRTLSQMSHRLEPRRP
# [4] = biological target: Rap guanine nucleotide exchange factor 4 (Homo sapiens) (UniProt Q8WZA2); assay: Confirmatory qHTS for antagonist of cAMP-regulated guanine nucleotide exchange factor 4 (EPAC2) (AID 1645885); also: potency is read from the fitted curve at half-maximal effect; nearly all actives have a fitted effect of over 25% in size
# [5] = biological target: Rap guanine nucleotide exchange factor 3 (Homo sapiens) (UniProt O95398); assay: Counterscreen qHTS for antagonist of cAMP-regulated guanine nucleotide exchange factor 3 (EPAC1) (AID 1645888);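 also: fluorescence loss as bound BODIPY-GDP is released from Rap1B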
# Method in brief: (§1)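 Measured: fluorescence of BODIPY-GDP bound to Rap1B, which falls as exchange proceeds. Conditions include 50 uM competing GDP, 5 and 30 min reads, and a later cAMP challenge for antagonist detection.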
# [6] = biological target: Rap guanine nucleotide exchange factor 3 (Homo sapiens) (UniProt O95398); assay: Counterscreen qHTS for agonist of cAMP-regulated guanine nucleotide exchange factor 3 (EPAC1) (AID 1645889); also: nearly all actives have a fitted effect of over 40% in size
# Method in brief: as §1
# [7] = biological target: RecQ-like DNA helicase BLM (Homo sapiens) (UniProt P54132); assay: qHTS Validation Assay for Inhibitors of Bloom's syndrome helicase (BLM) (AID 2364); also: potency is read from the fitted curve at half-maximal effect
# Method in brief: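 BLM 50 nM in 25 mM Tris-HCl pH 8.0, 5 mM NaCl, 2 mM MgCl2, 1 mM DTT, 0.01% Tween-20, 2.5 ug/ml poly(dI-dC); 15 min cpd preinc, RT. Start: 200 nM forked DNA + 2 mM ATP (final). TAMRA read, 2 reads 2 h apart.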
# [8] = Validation screen for small molecules that induce DNA re-replication in SW480 colon adenocarcinoma cells (AID 504364); also: potency is read from the fitted curve at half-maximal effect
# Method in brief: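 250 cells/well; compound pinned in; 48 hr, 37 C, 5% CO2; Hoechst added, 40 min; nuclear fluorescence imaged, 405 ex / 500-530 em; re-replication scored as increase in high-intensity nuclei.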
# [9] = biological target: Glutaminase kidney isoform, mitochondrial (Homo sapiens) (UniProt O94925); assay: qHTS for Inhibitors of Glutaminase (GLS): LOPAC Validation (AID 624146);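 also: glutamate product detected by oxidase and peroxidase coupled Amplex red fluorescence gain; series mostly up to about 46 µM; nearly all actives have a fitted effect of over 60% in size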
# Sequence of Glutaminase kidney isoform, mitochondrial (Homo sapiens) (O94925 whole entry, looked up, canonical isoform): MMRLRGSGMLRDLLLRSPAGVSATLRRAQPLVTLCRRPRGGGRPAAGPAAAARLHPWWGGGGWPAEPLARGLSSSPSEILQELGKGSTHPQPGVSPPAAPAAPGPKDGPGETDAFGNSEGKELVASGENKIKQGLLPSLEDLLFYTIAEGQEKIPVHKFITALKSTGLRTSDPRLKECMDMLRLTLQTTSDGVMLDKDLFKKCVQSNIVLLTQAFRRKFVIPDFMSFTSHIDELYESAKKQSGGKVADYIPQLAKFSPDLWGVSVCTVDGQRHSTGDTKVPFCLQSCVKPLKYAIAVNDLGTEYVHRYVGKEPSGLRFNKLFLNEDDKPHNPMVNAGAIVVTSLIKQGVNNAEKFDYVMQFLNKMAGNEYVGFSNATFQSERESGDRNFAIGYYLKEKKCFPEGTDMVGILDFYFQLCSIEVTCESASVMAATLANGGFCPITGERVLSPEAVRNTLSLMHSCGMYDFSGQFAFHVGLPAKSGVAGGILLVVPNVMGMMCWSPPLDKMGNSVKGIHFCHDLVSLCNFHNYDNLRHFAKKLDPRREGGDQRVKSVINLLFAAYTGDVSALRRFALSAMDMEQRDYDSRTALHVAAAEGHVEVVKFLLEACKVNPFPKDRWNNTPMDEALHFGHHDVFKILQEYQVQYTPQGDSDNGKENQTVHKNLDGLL
# Method in brief: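 Read-out is an Amplex red fluorescence increase coupled through glutamate oxidase and HRP, measured before and after 30 min room-temperature incubation. hKGA is in 45 mM KH2PO4 (pH 8.2) with 0.02% Tween-20; glutamine added as 1mM solution.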
# [10] = qHTS of Trypanosoma Brucei Inhibitors: LOPAC Validation (AID 624147)
# Method in brief: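 T. brucei PYK with substrate was exposed to pin-transferred compounds across a concentration series, then started with 130 uM ADP (final). After 45 min at room temperature, Kinase-Glo Plus luminescence was read, normalized and curve-fitted.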
# [11] = HTS Assay for Allosteric Antagonists of the Human D2 Dopamine Receptor: Hit Validation in HTRF (AID 624455);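 also: stable D1 dopamine receptor cell line scored for blocking the D1 response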
# Method in brief: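 First, antagonism was screened by calcium flux in a force-coupled, inducible Hek293 Trex D2 line challenged with EC80 dopamine. Hits then went into an HTRF assay in cells stably expressing D1, testing inhibition of the D1 response.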
# [12] = biological target: Cytochrome P450 2D6 (Homo sapiens) (UniProt P10635); assay: qHTS Assay for Inhibitors and Substrates of Cytochrome P450 2D6 (AID 891);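 also: luciferin methyl ether substrate demethylated by CYP2D6 with NADPH regeneration; nearly all actives have a fitted effect of over 60% in size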
# Sequence of Cytochrome P450 2D6 (Homo sapiens) (P10635 whole entry, looked up): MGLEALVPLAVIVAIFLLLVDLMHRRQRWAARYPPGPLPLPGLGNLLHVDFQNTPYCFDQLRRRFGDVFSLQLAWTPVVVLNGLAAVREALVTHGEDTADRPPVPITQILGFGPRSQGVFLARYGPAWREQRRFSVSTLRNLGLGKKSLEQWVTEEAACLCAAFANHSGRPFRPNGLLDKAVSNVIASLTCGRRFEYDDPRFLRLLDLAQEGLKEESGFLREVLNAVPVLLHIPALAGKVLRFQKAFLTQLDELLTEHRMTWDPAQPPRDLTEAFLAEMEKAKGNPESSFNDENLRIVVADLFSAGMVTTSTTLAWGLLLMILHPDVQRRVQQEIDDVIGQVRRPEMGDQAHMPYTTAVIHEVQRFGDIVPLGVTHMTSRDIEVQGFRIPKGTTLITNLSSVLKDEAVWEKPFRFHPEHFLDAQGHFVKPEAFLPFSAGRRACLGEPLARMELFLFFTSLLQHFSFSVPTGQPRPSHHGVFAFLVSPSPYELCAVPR
# Method in brief: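 Human CYP2D6 (5 nM) with 30 uM Luciferin-ME EGE (at Km) in 100 mM KPO4, compound preincubated 10 min, then NADPH regeneration system for 60 min at room temperature. Luciferin read by luminescence; normalized to 1.43 uM quinidine.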
# [13] = biological target: D(1A) dopamine receptor (Homo sapiens) (UniProt P21728); assay: HTS Assay for Allosteric Agonists of the Human D1 Dopamine Receptor: Primary Screen for Potentiators (AID 488982); also: potency is read from the fitted curve at half-maximal effect
# Sequence of D(1A) dopamine receptor (Homo sapiens) (P21728 whole entry, looked up): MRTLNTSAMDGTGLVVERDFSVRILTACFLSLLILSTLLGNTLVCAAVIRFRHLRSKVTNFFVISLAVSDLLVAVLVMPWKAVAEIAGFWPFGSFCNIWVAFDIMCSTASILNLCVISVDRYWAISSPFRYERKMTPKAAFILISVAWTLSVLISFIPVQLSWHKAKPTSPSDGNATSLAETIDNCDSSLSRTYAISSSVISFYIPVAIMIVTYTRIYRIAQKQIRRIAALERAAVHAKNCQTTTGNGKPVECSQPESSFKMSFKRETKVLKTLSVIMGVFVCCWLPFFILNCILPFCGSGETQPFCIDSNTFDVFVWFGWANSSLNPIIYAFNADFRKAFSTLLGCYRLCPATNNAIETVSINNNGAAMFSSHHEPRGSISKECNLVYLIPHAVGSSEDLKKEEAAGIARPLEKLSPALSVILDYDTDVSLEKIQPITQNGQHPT
# Method in brief: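 Tetracycline-induced HEK293 T-REx cells force-coupled to calcium signalling were incubated overnight at 30 C and dye-loaded at room temperature. Calcium flux over 180 s after compound addition flagged agonists; a further 180 s read after EC20 dopamine flagged potentiators.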
# [14] = biological target: DNA dC->dU-editing enzyme APOBEC-3G (Homo sapiens) (UniProt Q9HC16); assay: qHTS for inhibitors of Vif-A3G interactions: Validation (AID 588379); also: potency is read from the fitted curve at half-maximal effect
# Sequence of DNA dC->dU-editing enzyme APOBEC-3G (Homo sapiens) (Q9HC16 whole entry, looked up): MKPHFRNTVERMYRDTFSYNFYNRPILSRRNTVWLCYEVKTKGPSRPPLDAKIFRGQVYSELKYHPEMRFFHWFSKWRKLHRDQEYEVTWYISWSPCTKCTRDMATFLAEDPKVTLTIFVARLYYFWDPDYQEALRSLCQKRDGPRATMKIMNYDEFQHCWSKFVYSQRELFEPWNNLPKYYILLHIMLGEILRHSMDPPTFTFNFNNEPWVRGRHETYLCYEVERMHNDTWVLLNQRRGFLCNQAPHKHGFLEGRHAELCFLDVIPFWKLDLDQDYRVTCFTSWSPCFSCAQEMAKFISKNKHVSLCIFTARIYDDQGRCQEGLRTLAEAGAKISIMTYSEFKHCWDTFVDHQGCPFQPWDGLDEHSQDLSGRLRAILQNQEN
# Method in brief: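 HeLa cells stably expressing Vif and A3G-eYFP, 700 cells/well, incubated overnight at 37 deg C, then exposed to compound overnight at 37 deg C. Inhibition of Vif-mediated degradation read as increased yellow fluorescence (Ex 488/Em 500-530) by laser-scanning cytometry.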
# [15] = qHTS Assay for Identification of Small Molecule Antagonists for Thrombopoietin (TPO) Signaling Pathway (AID 918); conditions: TPO-dependent cell signaling reporter, antagonist mode; also: potency is read from the fitted curve at half-maximal effect; nearly all actives have a fitted effect of over 60% in size
# Method in brief: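 Ba/F3 (murine, hTPO-R, GPIIb-luc reporter); overnight IL-3 withdrawal; cpd + TPO 26 pM final (EC50); 24 h 37 C/5% CO2; Steadylite luminescence after 10 min RT.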
# [16] = qHTS for compounds that reverse cellular toxicity of Amyloid beta (A-beta) peptide in yeast: LOPAC Validation Assay (AID 720559)
# Method in brief: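 Activity is expressed relative to DMSO and an equimolar ferric chloride/clioquinol mix. Compounds were pinned into medium with A-beta-expressing yeast, grown 48 hr at 30 C, then read by absorbance at 600 nm.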
# [17] = qHTS Assay for Identification of Small Molecule Antagonists for NFkB Signaling Pathway (AID 895; active = well fitted inhibition curve with a large enough effect in the signal ratio, with a control signal flat, not every such curve was filed as active; the % refers to the signal ratio; also: potency is read from the fitted curve at half-maximal effect)
# Method in brief: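 NFkB-bla ME-180 cervical carcinoma cells with beta-lactamase reporter under NFkB response element; compounds added, then TNF alpha at 10 pM final (EC50), 5 h at 37 C. LiveBLAzer substrate 2 h, room temperature; emission 460/530 nm at 405 nm excitation.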
# [18] = biological target: ATPase family AAA domain-containing protein 5 (Homo sapiens) (UniProt Q96QE3); assay: Validation screen for small molecules that inhibit ELG1-dependent DNA repair in human embryonic kidney (HEK293T) cells expressing luciferase-tagged ELG1 (AID 493107); also: potency is read from the fitted curve at half-maximal effect; nearly all actives have a fitted effect of over 70% in size
# Method in brief: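 Luminescence from ONE-Glo, developed 30 min at room temperature, served as read-out of ELG1-luciferase levels. Beforehand, reporter HEK293T cells received 5-fluorouridine plus test compound for 16 hr at 37 °C.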
# [19] = qHTS for Inhibitors of ATXN expression: Validation (AID 588378); also: potency is read from the fitted curve at half-maximal effect; nearly all actives have a fitted effect of over 75% in size
# Method in brief: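 Validation of ATXN2 expression inhibitors uses a cell-based luciferase fusion reporter in HEK293 cells, with 24 h compound exposure and paired viability (fluorescence) and reporter (luminescence) end-point reads.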
# [20] = biological target: Tyrosyl-DNA phosphodiesterase 1 (Homo sapiens) (UniProt Q9NUW8); assay: Confirmation Assay for Inhibitors of Tyrosyl-DNA Phosphodiesterase (TDP1) (AID 489007); conditions: recombinant human TDP1 enzymatic activity, dose-response; also: potency is read from the fitted curve at half-maximal effect; nearly all actives have a fitted effect of over 40% in size
# Sequence of Tyrosyl-DNA phosphodiesterase 1 (Homo sapiens) (Q9NUW8 whole entry, looked up): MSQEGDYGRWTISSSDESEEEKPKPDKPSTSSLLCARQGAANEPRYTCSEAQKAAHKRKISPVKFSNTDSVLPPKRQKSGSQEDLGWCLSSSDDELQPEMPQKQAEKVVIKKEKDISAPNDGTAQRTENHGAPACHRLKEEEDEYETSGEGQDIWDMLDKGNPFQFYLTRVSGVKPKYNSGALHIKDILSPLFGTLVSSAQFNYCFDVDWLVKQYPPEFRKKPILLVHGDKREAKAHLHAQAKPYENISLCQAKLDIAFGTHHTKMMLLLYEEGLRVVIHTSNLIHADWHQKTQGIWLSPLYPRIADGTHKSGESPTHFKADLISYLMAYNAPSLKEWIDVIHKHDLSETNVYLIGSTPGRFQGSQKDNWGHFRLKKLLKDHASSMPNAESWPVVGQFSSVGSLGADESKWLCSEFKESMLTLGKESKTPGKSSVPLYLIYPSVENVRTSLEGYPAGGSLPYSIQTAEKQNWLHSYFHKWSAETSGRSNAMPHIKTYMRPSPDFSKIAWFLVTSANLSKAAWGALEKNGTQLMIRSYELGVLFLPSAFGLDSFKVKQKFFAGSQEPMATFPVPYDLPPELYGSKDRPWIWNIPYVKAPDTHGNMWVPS
# Method in brief: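 Tdp1 1 nM + cpd, 15 min RT; add biotin/phosphotyrosine-FITC oligo 15 nM, 5 min RT; add AS donor/acceptor beads 10 ug/ml, 10 min RT; read AlphaScreen. No-enzyme wells = max signal.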
smiles,measurement,setting,value
C=C(C)[C@@H]1CC=C(C=O)CC1,outcome,[1],inactive
CC(C)COC(=O)c1ccccc1C(=O)OCC(C)C,outcome,[2],inactive
same,outcome,[3],inactive
same,Potency,[4],37.9 µM (active)
same,outcome,[5],inactive
same,outcome,[6],inactive
Nc1nc(N)c2nc(CNc3ccc(C(=O)NC(CCC(=O)O)C(=O)O)cc3)cnc2n1 (stereo not given),Potency,[7],20 µM (active)
COc1cc([C@@H]2c3cc4c(cc3[C@H](O)C3COC(=O)[C@@H]32)OCO4)cc(OC)c1OC (stereo not given in full),Potency,[8],32.6 nM (active)
same,outcome,[9],inactive
same,outcome,[10],inactive
Cn1ccnc1,outcome,[11],inactive
Nc1nc2ccc(Cl)cc2c2nc(-c3ccco3)nn12,Potency,[12],inactive
same,Potency,[13],1.3 µM (active)
same,Potency,[14],596 nM (active)
O=c1oc(Cl)c(Cl)c2ccccc12,Potency,[15],12.6 µM (active)
same,outcome,[16],inactive
Brc1c(Br)c(Br)c2n[nH]nc2c1Br,Potency,[17],5.01 µM (active)
same,Potency,[18],25.9 µM (active)
same,Potency,[19],28.2 µM (active)
NC1C=CC=C(C(=O)O)C1 (stereo not given),Potency,[20],1.12 µM (active)
